# Assay results from PubChem BioAssay AID588727 (Southern Research Specialized Biocontainment Screening …, 2011).
# Hit rate of the full screen: of about 350,000 compounds, about 450 (0.13%) were called active. Only a sample is shown. Measured potencies and affinities stand elsewhere. A number with no mark means an inactive call. How the calls were made is not given here.
# Test: inhibitors of VEEV TC-83 cytopathic effect, confirmation, Vero cells (AID 588727)
# Conditions: VEEV TC-83 cytopathic effect inhibition, at 20 µM; hits give high values unless noted
row,Compound,inhibition
1,CC(C)c1ccc(NC(=O)CN2C(=O)NC3(CCCC3)C2=O)cc1,inactive
2,CCOC(=O)C1CCCN(C(=O)c2cc3cc4ccc(OC)cc4nc3o2)C1 (stereo unspecified),1.72%
3,Cc1ccc(N2C(=O)N3[C@H]4c5ccccc5OC[C@@H]4[C@@H](c4ccccc4)[C@@]3(C)C2=O)cc1,0.66%
4,CN(CC(=O)Nc1cccc(F)c1)C(=O)CCc1nc2cc(S(=O)(=O)N3CCOCC3)ccc2n1C,0.55%
5,CC(C)Oc1ccc(CSc2nnc3n(C)c(=O)c4c5c(sc4n23)CCCC5)cc1,inactive
6,CCCCNC(=O)COC(=O)c1ccc(SC)cc1OC,2.58%
7,CC(=O)Nc1ccc(S(=O)(=O)N2CCC(NC(=O)C(Cc3cccc(F)c3)NC(C)=O)CC2)cc1 (stereo unspecified),0.28%
8,CC12CC[C@H]3[C@@H](CCC4(O)C[C@H](O)CCC34/C=N/NC(=O)c3ccc(O)cc3)C1(O)CCC2C1=CC(=O)OC1 (stereo partly specified),0.73%
9,C[C@]12CCC3C(CCC4=CC(O)CC[C@@]43/C=N/O)C1(O)CCC2C1=CC(=O)OC1 (stereo partly specified),27.9%
10,COc1ccc(C(=O)N/N=C/C23CC[C@@H](O)CC2(O)CC[C@@H]2[C@@H]3CCC3(C)C(C4=CC(=O)OC4)CCC23O)cc1 (stereo partly specified),42.5%
11,C[C@H]1CC[C@@H]2[C@@H](C)[C@H]3[C@H](C[C@H]4[C@@H]5CC=C6C[C@@H](O[C@@H]7O[C@H](CO)[C@H](O)[C@H](O[C@@H]8O[C@H](CO)[C@@H](O)[C@H](O)[C@H]8O)[C@H]7O[C@@H]7O[C@@H](C)[C@H](O)[C@@H](O)[C@H]7O)CC[C@]6(C)[C@H]5CC[C@]34C)N2C1,inactive
12,CC(=O)[C@@]1(O)CCC2C3CC[C@H]4C[C@@H](O)CC[C@]4(C)C3CC[C@@]21C (stereo partly specified),6.31%
13,COc1cc(C(=O)N/N=C/C23CC[C@@H](O)CC2(O)CC[C@@H]2[C@@H]3CCC3(C)C(C4=CC(=O)OC4)CCC23O)ccc1O (stereo partly specified),7%
14,CC(=O)O[C@@H]1CC[C@]2(C)C3CC[C@@]4(C)C(C[C@@H](O)[C@@H]4O)C3[C@@H](OC(C)=O)C[C@H]2C1 (stereo partly specified),0.36%
15,CCOc1ccc(N2CC(C(=O)Nc3cccc(C(=O)NC4CC4)c3)CC2=O)cc1 (stereo unspecified),1.22%
16,Cc1ccccc1OCC(=O)Nc1ccc(N2CCOCC2)cc1N1CCOCC1,6.68%
17,COc1ccc(C2(C)NC(=O)NC2=O)cc1OC (stereo unspecified),inactive
18,COc1ccc(OC(C)c2ccc(C#N)c(=O)[nH]2)cc1 (stereo unspecified),1%
19,Cc1cc(=O)[nH]c(SCn2nnc3ccccc3c2=O)n1,0.62%
20,COc1ccc(S(=O)(=O)c2c(O)c3ccc(C(=O)Nc4ccccc4Cl)cc3[nH]c2=O)cc1,0.45%
21,O=C1COc2ccc(C(=O)COC(=O)c3ccc(S(=O)(=O)C(F)F)cc3)cc2N1,3.01%
22,COc1cc(/C=N/NC2=NS(=O)(=O)c3ccccc32)cc(OC)c1OC,0.18%
23,C[C@]12CC[C@H]3[C@@H](CC[C@]4(O)C[C@@H](O)CC[C@]34C=O)[C@@]1(O)CC[C@@H]2C1=CC(=O)OC1,24.6%
24,CC12CC[C@H]3[C@@H](CCC4(O)C[C@H](O)CCC34/C=N/NC(=O)c3ccccc3Cl)C1(O)CCC2C1=CC(=O)OC1 (stereo partly specified),2.51%
25,Fc1ccc(-c2nnc(Cc3ccc(Cl)cc3)o2)cc1,inactive
26,Cc1ccc(OCCSc2nc(N)cc(N)n2)cc1,3.61%

row,Compound,inhibition
1,O=C(c1ccc(F)cc1)c1ccc(-c2ccc(F)cc2)nc1,1.5%
2,COc1ccc(Cl)c2sc(N(CCN(C)C)C(=O)c3ccc4c(c3)OCCO4)nc12,3.95%
3,Cc1cc(C)c2nc(N(CCCN(C)C)C(=O)c3ccc4c(c3)OCCO4)sc2c1,11.7%
4,CN(Cc1ccccc1)C(=O)CN(C)S(=O)(=O)c1ccc(F)cc1,0.12%
5,COc1ccc2cc(-c3cc(C(=O)OCC(=O)Nc4c(C)n(C)n(-c5ccccc5)c4=O)c4ccccc4n3)ccc2c1,inactive
6,Cc1c(NC(=O)COC(=O)c2cc(-c3cccc4ccccc34)nc3ccccc23)c(=O)n(-c2ccccc2)n1C,2.81%
7,CC(C)[C@H](NC(=O)C1CC(=O)N(c2ccc3c(c2)OCCO3)C1)C(=O)NC1CCCC1 (stereo partly specified),3.54%
8,O=C(CSc1nnc(-c2ccccc2Br)o1)N1CCOCC1,0.96%
9,Nc1ccc(CC2SC(=O)NC2=O)cc1 (stereo unspecified),0.36%
10,Cc1ccc(CC2SC(=O)NC2=O)cc1Cl (stereo unspecified),4.25%
11,Cc1ccccc1N1C(=O)C(Cc2ccc(F)cc2)S/C1=C(\C#N)C(N)=O (stereo unspecified),0.67%
12,O=C1NC(=O)C(Cc2cccc(Oc3ccccc3)c2)S1 (stereo unspecified),0.8%
13,COc1ccc(/C=C(/NC(=O)c2ccccc2)C(=O)N2CCCC2)cc1,1.46%
14,CCN(Cc1ccccc1)C(=O)c1ccc(N(C)S(=O)(=O)c2ccc(C)cc2)cc1,10.1%
15,CC(=O)NC1=NN(C(C)=O)C(c2ccc(C)cc2)S1 (stereo unspecified),0.39%
16,Cc1[nH]c2ccccc2c1/C=N/NC(=O)c1cccc(F)c1,4.66%
17,CCOC(=O)CNC(=O)CSc1nc(C(C)C)nc2c1cnn2-c1ccccc1,8.46%
18,COc1ccc(-c2cc(=O)oc3cc(OC(C)C(=O)NCCCn4ccnc4)ccc23)cc1 (stereo unspecified),1.83%
19,CCCc1nc2c(=O)n(C)c(=O)[nH]c2n1CCC,0.72%
20,CCn1c(=O)c2[nH]c(SC)nc2n(CC)c1=O,1.13%
21,COc1ccccc1-c1ccc2c(c1)O[C@@H](CN(C)C(=O)Nc1cccc(F)c1)[C@H](C)CN([C@H](C)CO)S2(=O)=O,5.59%
22,O=C(N/N=C(/CC(=O)c1cccs1)C(F)(F)F)c1ccc(O)cc1,0.06%
23,O=C(N/N=C(\CC(=O)c1cccs1)C(F)(F)F)c1cccnc1,inactive
24,CCOCCn1c(CN2CCN(c3cccc(Cl)c3)CC2)nc2c1c(=O)n(C)c(=O)n2C,inactive
25,COc1ccc(N2CCN(C(=O)c3cc(=O)c4cc(Cl)ccc4o3)CC2)cc1,0.39%
